Records with an inconclusive call do not appear. Active and inactive are the calls of the source. Unless noted, the call rests on the fitted dose curve; in most records, active means well fitted curve in either direction with a large enough effect (not every such curve was filed as active); inconclusive means small, poorly fitted or top-dose-only effect, or another doubt; inactive means flat fitted curve, though single readings scatter.
Assays:
[1] = target: Lysosomal acid glucosylceramidase (Homo sapiens) (UniProt P04062); assay: Glucocerebrosidase-p2 (AID 348; in the data active means potency below about 10 µM; further: potency means the concentration at half of the fitted maximal effect); conditions: purified GBA, blue fluorogenic substrate, 40 min
Lysosomal acid glucosylceramidase (Homo sapiens), sequence (P04062 whole entry, looked up): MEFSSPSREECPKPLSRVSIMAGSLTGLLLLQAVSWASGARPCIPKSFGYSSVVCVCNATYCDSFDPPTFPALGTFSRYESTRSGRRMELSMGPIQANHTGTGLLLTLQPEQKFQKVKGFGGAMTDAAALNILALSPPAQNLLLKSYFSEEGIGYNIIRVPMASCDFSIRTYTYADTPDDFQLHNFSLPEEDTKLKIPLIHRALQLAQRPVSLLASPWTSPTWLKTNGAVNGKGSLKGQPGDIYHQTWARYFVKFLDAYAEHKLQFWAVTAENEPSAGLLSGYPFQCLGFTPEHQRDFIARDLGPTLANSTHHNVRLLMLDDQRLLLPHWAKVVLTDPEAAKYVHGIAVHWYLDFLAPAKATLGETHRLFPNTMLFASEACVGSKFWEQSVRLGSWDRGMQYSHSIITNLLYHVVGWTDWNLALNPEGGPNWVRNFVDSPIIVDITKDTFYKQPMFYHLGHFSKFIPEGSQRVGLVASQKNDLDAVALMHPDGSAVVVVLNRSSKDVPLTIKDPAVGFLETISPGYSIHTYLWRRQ
In short: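 Normal human glucocerebrosidase (0.2 nM) with blue fluorogenic substrate (80 uM final) in citrate/phosphate pH 5.9 with 10mM sodium taurocholate, 0.01% tween-20; 40 min RT, NaOH/glycine stop; fluorescence Ex 365/Em 440; AC50 from a titration from 0.6 nM upwards.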

[2] = AP1 Signaling Pathway (AID 357); conditions: ME-180 AP-1-bla reporter, EGF-induced, beta-lactamase ratio, 5 h; at 7.69 µM (top of the series) unless noted;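 further: ME-180 reporter cells stimulated with EGF at its EC50 level; on the % scale 0 is the no-effect control and ±100 the full control effect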
In short: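 First, ME-180 AP-1-bla cells were cultured overnight at 37 °C in low-serum Opti-MEM. Next, titrated compounds with EC50 EGF were incubated 5 hours. Finally, CCF4 was added for 2.5 hours and the 460/530 nm ratio recorded.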

[3] = Stat Signaling Pathway (AID 446); conditions: ME-180 (cervical carcinoma) SIE beta-lactamase reporter, IL-6 stimulated, 5 h; at 7.69 µM (top of the series) unless noted;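 further: ME-180 cervical cancer cells given 40 pM IL-6 alongside compound; SIE-controlled beta-lactamase reporter measured as 460/530 nm FRET emission ratio; on the % scale 0 is the no-effect control and ±100 the full control effect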
In short: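 Normalization used AC90 stimulation (300 pM IL-6) and AC90 inhibition (125 nM pan-JAK inhibitor at 40 pM IL-6). The underlying signal is SIE-driven beta-lactamase in ME-180 cells after 5 h IL-6 exposure with compound.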

[4] = target: Glucocorticoid receptor (Homo sapiens) (UniProt P04150); assay: GR-GFP Redistribution (AID 450;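 active means compounds whose dose series gives a full or clear partial fitted curve of increased nuclear translocation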; further: potency means the concentration at half of the fitted maximal effect); conditions: U2OS GR-GFP nuclear translocation, laser cytometry, 2 h
Glucocorticoid receptor (Homo sapiens), sequence (P04150 whole entry, looked up, the tested form may be a part): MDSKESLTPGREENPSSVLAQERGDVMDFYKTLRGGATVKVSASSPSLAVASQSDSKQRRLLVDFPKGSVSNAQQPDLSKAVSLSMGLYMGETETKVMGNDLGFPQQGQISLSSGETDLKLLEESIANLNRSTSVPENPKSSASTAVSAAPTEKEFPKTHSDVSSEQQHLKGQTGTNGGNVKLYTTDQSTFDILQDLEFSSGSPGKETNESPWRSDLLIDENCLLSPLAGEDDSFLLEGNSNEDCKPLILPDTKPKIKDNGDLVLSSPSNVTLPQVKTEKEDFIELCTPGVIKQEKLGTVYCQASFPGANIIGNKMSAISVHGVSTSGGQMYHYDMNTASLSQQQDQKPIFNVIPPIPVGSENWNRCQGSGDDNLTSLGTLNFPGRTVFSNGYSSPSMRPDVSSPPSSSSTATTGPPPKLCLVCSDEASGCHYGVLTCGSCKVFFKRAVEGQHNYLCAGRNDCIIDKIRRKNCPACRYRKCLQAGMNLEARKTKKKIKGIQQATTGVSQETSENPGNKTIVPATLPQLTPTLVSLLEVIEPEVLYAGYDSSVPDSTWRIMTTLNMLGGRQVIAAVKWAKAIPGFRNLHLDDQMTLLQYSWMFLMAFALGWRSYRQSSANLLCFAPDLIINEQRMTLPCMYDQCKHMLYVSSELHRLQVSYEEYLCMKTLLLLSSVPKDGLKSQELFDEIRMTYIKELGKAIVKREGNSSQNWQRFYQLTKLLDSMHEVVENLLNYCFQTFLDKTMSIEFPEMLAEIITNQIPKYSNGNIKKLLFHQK

[5] = target: Glucocorticoid receptor (Homo sapiens) (UniProt P04150); assay: GR-EFC Redistribution (AID 451; calls by dose curve; further: potency means the concentration at half of the fitted maximal effect); conditions: CHO-K1 GR-EFC translocation, beta-gal luminescence, 2 h
In short: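 CHO-K1 cells expressing nuclear EA and GR-ED fragments of b-gal; compounds titrated up to 46 uM final, 2 h at 37 C. GR nuclear translocation read as complemented b-gal luminescence after 1 h RT detection.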

[6] = target: Mitogen-activated protein kinase 10 (Mus musculus) (UniProt Q61831); assay: JNK3 AlphaScreen Assay (AID 530); conditions: JNK3 lysate, c-Jun phosphorylation; series mostly up to 57.1 µM;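 further: kinase came from lysate of stimulated human HepG2 cells; signal reports phosphorylation of biotinylated GST-cJun 1-79 at Ser73 with 10 µM ATP; on the % scale 0 is the no-effect control and ±100 the full control effect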
In short: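 Activity was read by AlphaScreen after JNK3-containing HepG2 lysate (cytokine pre-activated) phosphorylated biotinylated GST-cJun with 10 uM ATP at room temperature. Phospho-Ser73 cJun antibody with Protein-A acceptor beads provided detection.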

[7] = target: 3',5'-cyclic-AMP phosphodiesterase 4B (Homo sapiens) (UniProt Q07343); assay: qHTS Assay for Inhibitors of PDE-IV (AID 607; active means well fitted activation curve with a large enough effect in the main read-out, with a control signal flat, not every such curve was filed as active; further: % of control where 0% means no effect); conditions: HEK293 ACTOne CNG channel cells, membrane potential fluorescence; series mostly up to 22.9 µM
3',5'-cyclic-AMP phosphodiesterase 4B (Homo sapiens), sequence (Q07343 whole entry, looked up): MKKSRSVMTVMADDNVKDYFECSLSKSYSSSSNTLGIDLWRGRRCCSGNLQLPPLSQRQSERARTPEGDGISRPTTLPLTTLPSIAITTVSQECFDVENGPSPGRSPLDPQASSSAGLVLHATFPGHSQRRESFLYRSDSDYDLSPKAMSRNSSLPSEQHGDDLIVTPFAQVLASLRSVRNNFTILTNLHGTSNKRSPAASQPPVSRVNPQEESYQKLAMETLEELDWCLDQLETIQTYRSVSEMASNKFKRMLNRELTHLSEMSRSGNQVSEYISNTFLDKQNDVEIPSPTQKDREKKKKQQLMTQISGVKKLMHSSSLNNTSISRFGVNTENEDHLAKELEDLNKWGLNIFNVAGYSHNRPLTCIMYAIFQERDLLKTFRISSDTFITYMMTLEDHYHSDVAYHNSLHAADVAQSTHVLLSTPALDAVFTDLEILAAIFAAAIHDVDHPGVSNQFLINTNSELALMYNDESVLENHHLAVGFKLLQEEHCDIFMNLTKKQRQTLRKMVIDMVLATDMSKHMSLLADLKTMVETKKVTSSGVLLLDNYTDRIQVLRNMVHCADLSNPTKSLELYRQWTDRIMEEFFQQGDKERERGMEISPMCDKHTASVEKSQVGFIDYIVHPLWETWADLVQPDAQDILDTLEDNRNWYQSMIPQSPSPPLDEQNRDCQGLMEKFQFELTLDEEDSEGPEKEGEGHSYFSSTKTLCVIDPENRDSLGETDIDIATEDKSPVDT
In short: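 HEK293 ACTOne cells with CNG channel (1000/well), endogenous PDE4; membrane potential dye, compounds up to 22.9 uM final. Fluorescence Ex 535/Em 590; RO 20-1724 (100 uM final) as reference.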

[8] = target: Cytochrome P450 1A2 (Homo sapiens) (UniProt P05177); assay: p450-cyp1a2 (AID 410; calls by dose curve; further: potency means the concentration at half of the fitted maximal effect;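 on activity change, negative = inhibition: -100% = full effect of reference inhibitor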); conditions: recombinant CYP1A2, luciferin-ME demethylation, luminescence; series mostly up to 11.4 µM
Cytochrome P450 1A2 (Homo sapiens), sequence (P05177 whole entry, looked up): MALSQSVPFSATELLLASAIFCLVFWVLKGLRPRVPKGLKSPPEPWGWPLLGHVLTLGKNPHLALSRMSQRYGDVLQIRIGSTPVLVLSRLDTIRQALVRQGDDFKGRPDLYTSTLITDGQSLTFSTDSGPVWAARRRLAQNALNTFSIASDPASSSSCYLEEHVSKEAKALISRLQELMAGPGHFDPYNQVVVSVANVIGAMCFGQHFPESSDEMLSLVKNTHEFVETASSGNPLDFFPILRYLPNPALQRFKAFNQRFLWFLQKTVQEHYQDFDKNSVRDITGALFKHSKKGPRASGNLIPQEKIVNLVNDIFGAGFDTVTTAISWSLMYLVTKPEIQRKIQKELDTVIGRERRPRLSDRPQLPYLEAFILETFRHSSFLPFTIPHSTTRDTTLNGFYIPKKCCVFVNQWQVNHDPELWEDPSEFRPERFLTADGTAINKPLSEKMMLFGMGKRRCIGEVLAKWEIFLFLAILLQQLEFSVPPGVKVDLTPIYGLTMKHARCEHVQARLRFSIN
In short: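 Luminescent demethylation readout: Luciferin-ME (100uM, equal to Km) turned over by 20nM CYP1A2 for 60 min at room temperature after NADPH regeneration addition, following 10 min compound preincubation. Normalization used 57 uM furafylline as full inhibition.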

[9] = NFAT Signaling Pathway (AID 444); conditions: Jurkat NFAT-bla M1, carbachol, beta-lactamase ratio, 5 h; at 7.69 µM (top of the series) unless noted;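 further: carbachol stimulus at about its EC50 of 1 µM final; on the % scale 0 is the no-effect control and ±100 the full control effect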
In short: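 Jurkat cells with NFAT-driven β-lactamase reporter and co-expressed M1 receptor, stimulated with carbachol (final 1 uM, ~EC50), compound titration, 5 h at 37 °C. CCF4 loaded 1 h at RT; 460/530 nm ratio gave %activity and AC50.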

[10] = target: Cytochrome P450 2D6 (Homo sapiens) (UniProt P10635); assay: qHTS Assay for Inhibitors and Substrates of Cytochrome P450 2D6 (AID 891; active means well fitted curve in the direction sought with a large enough effect; an effect the other way counts as inactive or inconclusive; further: potency means the concentration at half of the fitted maximal effect; nearly all actives have a fitted effect of over 60% in size); conditions: recombinant CYP2D6, luciferin-ME EGE luminescence; series mostly up to 11.4 µM
Cytochrome P450 2D6 (Homo sapiens), sequence (P10635 whole entry, looked up): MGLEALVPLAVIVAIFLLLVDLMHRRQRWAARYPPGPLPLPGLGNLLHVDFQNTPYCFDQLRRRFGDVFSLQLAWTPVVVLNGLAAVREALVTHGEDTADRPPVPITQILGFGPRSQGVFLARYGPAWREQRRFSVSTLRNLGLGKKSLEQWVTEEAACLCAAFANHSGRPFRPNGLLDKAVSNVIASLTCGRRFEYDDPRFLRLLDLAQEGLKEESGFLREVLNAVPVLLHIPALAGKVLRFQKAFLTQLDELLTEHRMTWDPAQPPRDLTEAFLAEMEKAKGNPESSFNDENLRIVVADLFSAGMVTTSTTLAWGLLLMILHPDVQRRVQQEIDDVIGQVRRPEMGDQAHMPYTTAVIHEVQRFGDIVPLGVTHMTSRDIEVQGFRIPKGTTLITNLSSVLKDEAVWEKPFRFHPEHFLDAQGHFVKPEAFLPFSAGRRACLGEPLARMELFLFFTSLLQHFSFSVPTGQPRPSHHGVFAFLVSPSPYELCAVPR
In short: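 Luminescent read-out of luciferin formed by 5 nM human CYP2D6 demethylating 30 uM Luciferin-ME EGE (Km level) over 60 min at room temperature after NADPH regeneration addition. Data normalized to full inhibition by 1.43 uM quinidine.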

[11] = target: Cytochrome P450 3A4 (Homo sapiens) (UniProt P08684); assay: qHTS Assay for Activators of Cytochrome P450 3A4 (AID 885; active means well fitted curve in the direction sought with a large enough effect; an effect the other way counts as inactive or inconclusive; further: nearly all actives have a fitted effect of over 65% in size); conditions: recombinant CYP3A4, Luciferin-PPXE luminescence, 60 min; series mostly up to 57.1 µM
Cytochrome P450 3A4 (Homo sapiens), sequence (P08684 whole entry, looked up): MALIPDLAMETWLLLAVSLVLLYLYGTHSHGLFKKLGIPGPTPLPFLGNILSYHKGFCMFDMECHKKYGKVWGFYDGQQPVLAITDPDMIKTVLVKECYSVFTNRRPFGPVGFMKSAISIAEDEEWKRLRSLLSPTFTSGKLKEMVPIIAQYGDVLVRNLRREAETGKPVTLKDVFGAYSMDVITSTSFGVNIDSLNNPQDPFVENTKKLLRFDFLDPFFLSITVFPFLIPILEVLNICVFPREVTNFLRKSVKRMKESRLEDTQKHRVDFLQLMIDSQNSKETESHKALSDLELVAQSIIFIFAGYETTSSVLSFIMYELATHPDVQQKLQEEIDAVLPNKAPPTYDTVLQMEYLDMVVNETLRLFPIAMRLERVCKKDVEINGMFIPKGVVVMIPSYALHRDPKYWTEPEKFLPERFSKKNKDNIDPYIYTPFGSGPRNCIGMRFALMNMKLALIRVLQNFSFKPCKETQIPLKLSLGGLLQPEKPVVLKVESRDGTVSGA
In short: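 Human CYP3A4 dealkylates Luciferin-PPXE to luciferin, which luciferase detection converts to light. Substrate was at its KM (25uM), buffer 200mM KPO4, reaction 60 min at RT.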

CC(C)[C@@H](Br)C(=O)NCC(=O)O
inactive: Potency [1] > 11.4 µM | activity change, negative = inhibition [2] 5.1% | activity, negative = inhibition [3] 11.3% | Potency [4] > 46 µM | Potency [5] > 9.22 µM | activity change, negative = inhibition [6] 4.52% [at 11.4 µM] | outcome [7]

Oc1c(Cl)c(Cl)c(Cl)c(Cl)c1Cl (tested in a mixture with another compound)
inactive: Potency [1] > 11.4 µM | activity change, negative = inhibition [2] -9.55% [middle of 4 runs] | activity, negative = inhibition [3] -12.9% [middle of 4 runs] | Potency [4] > 46 µM | activity change, negative = inhibition [6] 0.344% [at 11.4 µM] [middle of 4 runs] | outcome [7]

O=C1C[C@@H]2OCC=C3CN4CC[C@]56c7ccccc7N1[C@@H]5[C@@H]2[C@H]3C[C@H]46 (tested in a mixture with another compound)
inactive: Potency [1] > 11.4 µM | activity change, negative = inhibition [2] 5.95% | activity change, negative = inhibition [6] 1.78% [at 11.4 µM] | outcome [7]

CC[C@]1(OC(=O)CN)C(=O)OCc2c1cc1n(c2=O)Cc2cc3ccccc3nc2-1
inactive: Potency [1] > 11.4 µM | Potency [4] > 46 µM | Potency [5] > 9.22 µM | activity change, negative = inhibition [6] -1.42% [at 11.4 µM] | outcome [7]

C=C[C@@H]1CN2CC[C@H]1C[C@H]2[C@H](O)c1ccnc2ccccc12
active: Potency [10] 3.98 µM
inactive: Potency [1] > 11.4 µM | Potency [8] | activity change, negative = inhibition [9] 0.393% | activity, negative = inhibition [3] 3.16% | Potency [4] > 46 µM | Potency [5] > 9.22 µM | activity change, negative = inhibition [6] 5.22% [at 11.4 µM] | outcome [7]

Cc1ccc(S(=O)(=O)O[C@H]2CN3CCC2CC3)cc1
inactive: Potency [1] > 11.4 µM | activity change, negative = inhibition [2] 10.6% | activity, negative = inhibition [3] -1.72% | Potency [4] > 46 µM | Potency [5] > 9.22 µM | activity change, negative = inhibition [6] 5.42% [at 11.4 µM] | outcome [7]

Oc1ccc(CCNCc2cc3c(cc2Br)OCO3)cc1
active: Potency [10] 0.316 µM
inactive: Potency [1] > 11.4 µM | activity change, negative = inhibition [2] -4.32% | activity, negative = inhibition [3] 9.31% | Potency [4] > 46 µM | Potency [5] > 9.22 µM | activity change, negative = inhibition [6] 0.159% [at 11.4 µM] | outcome [7] | activity change, positive = activation [11] -36.4% [at 11.4 µM]

c1cncc(CNCCN2CCNCC2)c1
inactive: Potency [1] > 11.4 µM | activity change, negative = inhibition [2] 5.14% | Potency [5] > 9.22 µM | activity change, negative = inhibition [6] 1.33% [at 11.4 µM] | outcome [7]

c1nc(N2CC2)c2cnn([C@@H]3CCCCO3)c2n1
inactive: Potency [1] > 11.4 µM | activity change, negative = inhibition [2] 5.4% | activity, negative = inhibition [3] -5.16% | Potency [4] > 46 µM | Potency [5] > 9.22 µM | activity change, negative = inhibition [6] 0.68% [at 11.4 µM] | outcome [7]

CC(C)CNCCc1ccccn1
inactive: Potency [1] > 11.4 µM | activity change, negative = inhibition [2] 11.4% | activity, negative = inhibition [3] 0.662% | Potency [4] > 46 µM | Potency [5] > 9.22 µM | outcome [7]

O=C(c1ccccc1)[C@H]1[C@H](c2ccccc2[N+](=O)[O-])N1C1CCCCC1 (stereo partly drawn)
active: Potency [8] 0.631 µM
inactive: Potency [1] > 11.4 µM | Potency [4] > 46 µM | Potency [5] > 9.22 µM | activity change, negative = inhibition [6] -6.49% [at 11.4 µM] | outcome [7] | activity change, positive = activation [11] -50.5% [at 11.4 µM]

CC[C@@H]1[C@@H]2Cc3ccc(O)cc3[C@@]1(CC)CCN2C
inactive: Potency [1] > 11.4 µM | activity change, negative = inhibition [2] -9.39% | activity, negative = inhibition [3] 2.87% | outcome [7]

CSC([N-]/N=C/c1cccc(C)n1)=[S]=[Cu].CS[C@H]([S-])[N-]/N=C/c1cccc(C)n1
active: Potency [8] 0.631 µM
inactive: Potency [1] > 11.4 µM | Potency [4] > 46 µM | Potency [5] > 9.22 µM | outcome [7] | activity change, positive = activation [11] -73.3% [at 11.4 µM]

CCCOC(=O)[C@@H]1[C@@H](C(=O)O)[C@H]2CC[C@@H]1O2
inactive: Potency [1] > 11.4 µM | activity change, negative = inhibition [2] 5.41% | activity, negative = inhibition [3] 8.61% | Potency [4] > 46 µM | Potency [5] > 9.22 µM | activity change, negative = inhibition [6] 6.67% [at 11.4 µM] | outcome [7]

O=C(O)CN1CCN(CC(=O)O)CC(=O)[O][Hg][O]C(=O)C1
inactive: activity change, negative = inhibition [2] 18.9% | activity, negative = inhibition [3] 1.17% | activity change, negative = inhibition [6] -1.36% [at 11.4 µM] | outcome [7] | activity change, positive = activation [11] -78.1% [at 11.4 µM]
active: Potency [1] 0.199 µM | Potency [10] 3.16 µM

CC(=O)O[C@H]1CC[C@H]2[C@@H]3CCC4=C[C@@H](C5SCCS5)[C@H](OC(C)=O)C[C@]4(C)[C@H]3CC[C@@]12C
inactive: Potency [1] > 11.4 µM | activity change, negative = inhibition [2] -2.54% | activity, negative = inhibition [3] 0.282% | Potency [4] > 46 µM | Potency [5] > 9.22 µM | activity change, negative = inhibition [6] 5.72% [at 11.4 µM] | outcome [7]

COc1cc2c3cc1Oc1c(O)c(OC)cc4c1[C@@H](Cc1ccc(cc1)Oc1cc(ccc1O)C[C@H]3N(C)CC2)N(C)CC4
inactive: Potency [1] > 11.4 µM | activity change, negative = inhibition [2] 5.28% | Potency [4] > 46 µM | Potency [5] > 9.22 µM | outcome [7]

COc1ccc(C[C@@H]2NC[C@H](O)[C@@H]2OC(C)=O)cc1
inactive: Potency [8] | Potency [4] > 20.6 µM | Potency [5] > 20.6 µM | Potency [6] | outcome [7]
active: activity change, negative = inhibition [2] -118% [at 17.2 µM] | activity change, negative = inhibition [9] -130% [at 17.2 µM] | activity, negative = inhibition [3] -101% [at 17.2 µM]

CSCC[C@@H](N)P(C)(=O)O
inactive: activity change, negative = inhibition [2] 10.2% | Potency [8] | activity change, negative = inhibition [9] 2.01% | activity, negative = inhibition [3] 13.5% | Potency [4] > 46 µM | Potency [5] > 9.22 µM | activity change, negative = inhibition [6] 0.585% [at 11.4 µM] | outcome [7]

C[As+](C)(c1ccc(Br)c([N+](=O)[O-])c1)c1ccc(Br)c([N+](=O)[O-])c1.O=[N+]([O-])O
inactive: activity change, negative = inhibition [2] 10.5% | Potency [8] | activity change, negative = inhibition [9] -2.2% | Potency [4] > 46 µM | Potency [5] > 9.22 µM | activity change, negative = inhibition [6] -0.633% [at 11.4 µM] | outcome [7]

NC[C@@H](Cc1ccccc1)P(=O)(O)O
inactive: activity change, negative = inhibition [2] 11.5% | Potency [8] | activity change, negative = inhibition [9] 4.85% | activity, negative = inhibition [3] 2.4% | Potency [4] > 46 µM | Potency [5] > 9.22 µM | outcome [7]

From PubChem BioAssay (NCATS)
